# In paper PMC4336329 (PLoS ONE, 2015):
# The whole screen tested about 310,000 compounds, of which about 14,000 (4.5%) showed an effect of 50% or more. Effects have a minus sign here. This excerpt belongs to a sample that is enriched for strong results.
# Biological target: human ether-à-go-go-related gene (hERG) potassium channel (human, UniProt Q12809)
# Experiment: primary screen, population patch clamp on CHO cells stably expressing hERG; higher = less effect of the substance
# 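Also: peak tail current of the secondary pulse compared with the same well before compound.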
# human ether-à-go-go-related gene (hERG) potassium channel, sequence (Q12809 whole entry, looked up): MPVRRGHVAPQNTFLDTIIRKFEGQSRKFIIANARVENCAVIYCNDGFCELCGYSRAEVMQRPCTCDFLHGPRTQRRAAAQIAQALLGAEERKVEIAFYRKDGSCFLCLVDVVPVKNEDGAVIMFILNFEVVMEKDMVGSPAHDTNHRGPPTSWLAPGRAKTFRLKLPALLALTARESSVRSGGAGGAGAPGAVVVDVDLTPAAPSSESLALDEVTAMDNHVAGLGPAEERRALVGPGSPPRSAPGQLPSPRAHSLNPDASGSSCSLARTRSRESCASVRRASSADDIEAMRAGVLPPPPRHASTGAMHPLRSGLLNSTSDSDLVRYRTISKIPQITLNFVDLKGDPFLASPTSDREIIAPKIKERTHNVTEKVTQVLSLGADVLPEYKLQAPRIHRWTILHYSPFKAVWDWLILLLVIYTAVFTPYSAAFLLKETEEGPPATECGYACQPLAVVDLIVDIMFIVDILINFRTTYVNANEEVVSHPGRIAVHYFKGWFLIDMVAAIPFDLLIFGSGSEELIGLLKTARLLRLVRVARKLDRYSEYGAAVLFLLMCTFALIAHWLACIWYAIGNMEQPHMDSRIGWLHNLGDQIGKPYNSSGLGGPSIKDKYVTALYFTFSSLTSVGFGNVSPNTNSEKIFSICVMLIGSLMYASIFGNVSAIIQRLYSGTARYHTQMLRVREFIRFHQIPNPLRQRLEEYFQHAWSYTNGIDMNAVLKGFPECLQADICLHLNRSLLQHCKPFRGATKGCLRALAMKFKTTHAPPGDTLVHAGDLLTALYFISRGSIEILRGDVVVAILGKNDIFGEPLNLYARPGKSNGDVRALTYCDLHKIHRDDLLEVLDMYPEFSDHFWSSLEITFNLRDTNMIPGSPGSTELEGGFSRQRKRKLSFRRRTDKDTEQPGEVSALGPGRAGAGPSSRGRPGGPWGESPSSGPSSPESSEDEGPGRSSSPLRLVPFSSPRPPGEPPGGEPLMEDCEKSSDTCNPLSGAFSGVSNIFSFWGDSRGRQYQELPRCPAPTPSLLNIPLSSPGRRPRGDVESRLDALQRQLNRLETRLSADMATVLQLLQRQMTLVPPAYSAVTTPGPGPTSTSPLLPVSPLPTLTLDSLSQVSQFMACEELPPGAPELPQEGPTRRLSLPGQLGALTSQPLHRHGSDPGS
row,SMILES,"hERG current change (%, negative = inhibition) at 10uM"
1,Cc1cc(C)n(-c2ccc(S(=O)(=O)N3CCOCC3)cc2[N+](=O)[O-])n1,-10.9%
2,CC(=O)Nc1ccc(NC(=O)CSc2ncnc3sc(C)c(C)c23)cc1,8.58%
3,CCOC(=O)c1c(CC(C)C)csc1NC(C)=O,-2.62%
4,CCc1cccc(CC)c1NC(=O)CN1C2CCCC1CC(NC(=O)Nc1cccc(OC)c1)C2 (stereo not shown),-7.7%
5,CCCCCn1c(=N)n(CC(O)COc2ccccc2OC)c2ccccc21 (stereo not shown),-75.9%
6,CCOC(=O)c1ccc(S(=O)(=O)N2CCN(C(=O)c3cc(=O)c4ccccc4o3)CC2)cc1,-38.2%
7,CC1CCN(C(=O)C(Cc2ccccc2)NS(=O)(=O)c2ccc3c(c2)oc(=O)n3C)CC1 (stereo not shown),-2.38%
8,Cc1c(C(=O)/C=C/N(C)C)nnn1-c1ccc(F)c(Cl)c1,2.73%
9,CCN(CC)S(=O)(=O)c1cc(NS(=O)(=O)c2cccc(Cl)c2Cl)ccc1C,-1.79%
10,CCN(CC)CCCN=Cc1c(O)n(CCc2ccc(F)cc2)c(=O)[nH]c1=O,-56.1%
11,OCCC1CN(Cc2cccc(O)c2)CCN1CCc1ccccc1 (stereo not shown),-24.4%
12,CCN1CCN(C(=O)c2ccc(Cl)c(S(=O)(=O)N3CCOCC3)c2)CC1,-0.549%
13,CS(=O)(=O)Nc1cccc(C2=NN(S(C)(=O)=O)C(c3ccc4c(c3)OCO4)C2)c1 (stereo not shown),-62.3%
14,COc1cc(NC(=O)COC(=O)CO/N=C(\C)c2ccc3c(c2)OCO3)cc(OC)c1,14.6%
15,O=C(N/N=C/c1ccc([N+](=O)[O-])cc1)c1c[nH]c2ccccc12,19.1%
16,Cc1ccc(-c2nc3cnccn3c2Nc2ccc3c(c2)OCO3)cc1,-25.7%
17,Cc1nn(-c2ccccn2)c2c1-c1nc(N)ncc1CC2,5.03%
18,O=C(Nc1cccc(F)c1)N1CC=C(c2ccc(Cl)cc2)CC1,-13.8%
19,Cc1oc2ccc(O)c(CN(C)C)c2c1C(=O)c1ccccc1,-42.4%
20,Cc1c(NC(=O)C2CCN(S(=O)(=O)c3ccccc3)CC2)c(=O)n(-c2ccccc2)n1C,4.47%
21,CCNC(=O)N1CCC(c2nc3ccccc3s2)CC1,10.3%
22,CC(=O)Nc1ccc(S(=O)(=O)N2CCN(c3ncccn3)CC2)cc1,6.13%

row,SMILES,"hERG current change (%, negative = inhibition) at 10uM"
1,CN(CCc1ccccn1)C(=S)NC(=O)c1ccco1,17.1%
2,COC(=O)CCNCCSc1nnc(-c2ccco2)n1Cc1ccccc1.O=C(O)C(=O)O,-64.5%
3,CCOc1ccccc1NC(=O)c1sc2nc(C)nc(N3CCOCC3)c2c1C,-14.4%
4,CCC(C)(C)NC(=O)C1c2ccccc2Oc2ccccc21,23%
5,CC(=O)n1cc([C@H]2C=C(C(=O)NCc3ccccc3)O[C@@H](OCCCCO)C2)c2ccccc21,-62%
6,Nc1c(-c2cccc(Cl)c2)cnn1-c1cccc([N+](=O)[O-])c1,-41.4%
7,CCN(CC)CCCNC(=O)c1cc(Cl)c(NC(=O)C2=C(C)OCCS2)cc1OC,-61.5%
8,CCc1ccccc1N1CN(Cc2cccnc2)CNC1=S,3.35%
9,COc1ccc(S(=O)(=O)N2CCOC2CNC(=O)C(=O)NCc2ccncc2)cc1 (stereo not shown),3.26%
10,O=C(NC1CCCCCC1)C1CCN(S(=O)(=O)c2ccc(F)cc2)CC1,0.579%
11,CCOc1ccc(CN2CCN(CC3CC3)CC2CCO)cc1 (stereo not shown),-67.1%
12,C/C(=N/NC(N)=S)c1cc2ccc(O)cc2oc1=O,21.7%
13,COc1ccccc1C(=O)Nc1ccc(OC(C)C(=O)N2CCOCC2)cc1 (stereo not shown),1.1%
14,C/C(CCc1ccco1)=N/NC(=O)CCC(=O)Nc1ccc(Br)cc1,10.2%
15,Cc1ccc(C(=O)OCC(=O)Nc2cccc(S(=O)(=O)N3CCOCC3)c2)o1,-53.1%
16,O=C(COC(=O)C1CC(=O)N(Cc2ccccc2)C1)Nc1ccccc1F (stereo not shown),7.39%
17,CSC1=C(C#N)C(c2ccc(Cl)cc2)C2=C(CC(C)(C)CC2=O)N1 (stereo not shown),-6.94%
18,O=C(CCCn1c(=O)oc2ccccc21)N1CCN(c2ccc(F)cc2)CC1,-63.9%
19,COc1ccccc1CNC(=O)C1CC2Cn3c(nc4ccccc43)C2N1C (stereo not shown),-9.34%
20,CC(C)CNC(C(=O)Nc1ccc([N+](=O)[O-])cc1Br)c1ccccc1.O=C(O)C(=O)O (stereo not shown),-9.16%
21,Cc1cc(=O)[nH]c2c1cnn2Cc1ccccc1,3.72%
22,Cl.OC(COc1ccc(Cl)cc1)CN1CCN(c2ccccc2)CC1 (stereo not shown),-29.7%

row,SMILES,"hERG current change (%, negative = inhibition) at 10uM"
1,COc1ccc(O)c(CN2CCCC(C(=O)c3sccc3C)C2)c1 (stereo not shown),9.89%
2,COc1ccc(Cl)cc1NC(=O)C1CC(=O)N(c2ccc(F)cc2)C1 (stereo not shown),4.41%
3,Cc1c(C(=O)N2CCCCC2)c(S(=O)(=O)N2CCC(C)CC2)c(C)n1C,3.48%
4,CCCCn1c(NS(=O)(=O)c2ccccc2)c(C(=O)OCC)c2nc3ccccc3nc21,-23.9%
5,Nc1nc(NC(=O)c2cccnc2)nn1-c1ccccc1,18.8%
6,CC(=O)Nc1ccc(S(=O)(=O)N2CCSC2C(=O)O)cc1 (stereo not shown),0.312%
7,Cn1c2c(c(=O)c3ccccc31)CCC(C)(C)O2,-3.57%
8,Cl.Fc1ccccc1COc1ccc(Br)cc1CNCC1CCCO1 (stereo not shown),-68.3%
9,c1coc(CNCCCN2CCOCC2)c1,-0.128%
10,CSc1ccc(S(=O)(=O)Nc2ccc(NC(C)=O)cc2)cc1,-11.3%
11,O=C(c1cc(-c2ccccc2)n[nH]1)N1CCc2c([nH]c3ccccc23)C1c1ccccn1 (stereo not shown),14.5%
12,Cc1ccc(CN2CCSc3ccc(C(=O)N4CCN(c5ncccn5)CC4)cc32)cc1,19%
13,O=C(O)c1cc(-c2cccs2)nn1-c1cccc(Cl)c1,17.8%
14,C=CCNC(=S)Nc1ccccc1,-8.73%
15,Cc1c(C(=O)N(C)C)c2ccc(Cl)cc2n1O,15.6%
16,CN1CCN(c2nc(-c3ccccn3)nc3ccccc23)CC1,-51.4%
17,CC1=C(C(=O)NC2CC(C)(C)Cc3c2cnn3-c2cccc(F)c2)OCCO1 (stereo not shown),-43.5%
18,CCCCCn1nc(C(=O)N2CCc3ccccc32)c2ccccc2c1=O,-3.43%
19,O=C(OCC1OC(n2ccc(=O)[nH]c2=O)C(Cl)C1O)c1ccccc1 (stereo not shown),-9.37%
20,CC(C)[C@H](NC(=O)c1cccc(S(=O)(=O)N2CCCC2)c1)c1nc2ccccc2[nH]1,9.05%
21,COc1ccc(NC(=S)N2CCC(c3nc4ccc(Cl)cc4[nH]3)CC2)c(OC)c1,-42.6%
22,O=C(CCn1c(=O)c2ccccc2n(Cc2cccnc2)c1=O)NCc1ccc2c(c1)OCO2,-5.1%

row,SMILES,"hERG current change (%, negative = inhibition) at 10uM"
1,COc1ccccc1C(=O)Nc1ccnn1C1CCN(C(=O)c2cnsn2)CC1,-62.2%
2,O=C(c1cc(F)ccc1F)C1CCCN(C(=O)CSc2ccccn2)C1 (stereo not shown),-31.9%
3,CCN1C(=O)c2ccccc2Sc2ccc(C(=O)NCCN3CCOCC3)cc21,-5.49%
4,CCOC(=O)C1CCN(C(=O)C2CCN(c3nc4ccc(OC)cc4s3)CC2)CC1,-67.6%
5,COc1ccc(CN(C)C(=O)c2ccc3c(=O)n4c(nc3c2)CCC4)cc1,13.7%
6,O=C(N/C(=C\c1cccc([N+](=O)[O-])c1)C(=O)N1CCOCC1)c1ccc([N+](=O)[O-])cc1,12.5%
7,C/C(=N\NC(=O)Cn1nc(C)cc1C)c1ccc([N+](=O)[O-])cc1,-17.6%
8,CN1C(C(=O)NCc2ccco2)CC2Cn3c(nc4cc5ccccc5cc43)C21 (stereo not shown),-38.6%
9,COCCCN1C(=O)C(O)=C(C(=O)c2ccco2)C1c1ccccc1 (stereo not shown),21.3%
10,CN(C)c1ccc(/C=C/C=N/Nc2nc(N3CCOCC3)nc(N3CCOCC3)n2)cc1,0.992%
11,CCCNc1c(NS(=O)(=O)c2ccc(C)cc2C)c(=O)oc2ccccc12,-52.2%
12,CCOC(=O)c1ccc(Nc2nc(C)cc(C)n2)cc1,16.7%
13,CC(C)c1ccc(NC(=O)C2C3C=CC4(O3)C2C(=O)N(CCN2CCOCC2)C4C(=O)NC2CCCCC2)cc1 (stereo not shown),15.3%
14,COc1cc(C(=O)NC2CC(C)(C)Cc3c2cnn3-c2ccccc2)cc(OC)c1OC (stereo not shown),8.92%
15,Cc1cc(NC(=O)c2cc3n(n2)C(C(F)(F)F)CC(c2ccco2)N3)no1 (stereo not shown),4.63%
16,COC(=O)c1cc(-c2ccccc2)n(CCN)c1C.Cl,-3.56%
17,COc1ccc(S(N)(=O)=O)cc1C(=O)NCC(C)(C)N1CCOCC1,8.36%
18,CCCC(=O)N1CCN(c2ccc(NC(=O)c3cc4ccccc4o3)cc2Cl)CC1,-56.8%
19,c1cncc(-c2nc(NCC3CCCO3)c3ccccc3n2)c1 (stereo not shown),7.02%
20,O=C(CN(Cc1ccco1)C(=O)c1cc(=O)[nH]c2ccccc12)Nc1ccccc1Br,-53.5%
21,O=C(Nc1nc2ccc(Cl)cc2s1)c1ccc(Br)o1,4.25%
22,Cc1cc(C(=O)NCCCOC(C)C)c2ccccc2n1,-7.22%
